SMILES strings stand for the structures. Results filed as inconclusive are left out. Active and inactive are the calls of the source. How the source made its calls: active means hit-call score of the fitted dose curve at least 0.9, where 1 is the maximum; inconclusive means response in the unintended direction; inactive means score below 0.9.

The source of these data is PubChem BioAssay (EPA / NIEHS).

Read-out in this experiment: xenobiotic metabolism (CYP2C9), CYP2C9 (gene 1559)
Nature of the experiment: CLD_CYP2C9_6hr: CellzDirect (CLD) Gene Expression Assay for xenobiotic metabolism (CYP2C9) at 6 hours (AID 2283664). How it is done:
CLD_6hr is a cell-based, multiplexed-readout assay that uses hepatocyte, a human liver primary cell, with measurements taken at 6 hours after chemical dosing in a 96-well plate.CLD_CYP2C9_6hr is one of 16 assay component(s) measured or calculated from the CLD_6hr assay. It is designed to make measurements of mRNA induction, a form of inducible reporter, as detected with chemiluminescence signals by Quantitative Nuclease Protection Assay (qNPA) technology.Data from the assay component CLD_CYP2C9_6hr was analyzed at the endpoint, CLD_CYP2C9_6hr, in the positive analysis fitting direction relative to DMSO as the negative control and baseline of activity. Using a type of inducible reporter, gain-of-signal activity can be used to understand changes in the reporter gene as they relate to the gene CYP2C9. Furthermore, this assay endpoint can be referred to as a primary readout. To generalize the intended target to other relatable targets, this assay endpoint is annotated to the cyp intended target family, where subfamily is xenobiotic metabolism.
Human hepatocyte cultures were treated daily for two consecutive days with fresh dosing solutions containing appropriate concentrations of the 320 ToxCast chemicals (chemical identities were blinded to CellzDirect and other ToxCast collaborators), vehicle control (0.2% DMSO), and positive control inducers as summarized in Table 1. Due to the large number of treatment groups and chemicals examined, the ToxCast chemicals were divided into two groups (spanning two independent cultures of hepatocytes from separate donor preparations (Hu778: ToxCast plates 1 and 2; Hu776: ToxCast plates 3 and 4). Each preparation of human hepatocyte cultures was treated with respective vehicle control, medium only control, set of six positive controls/reference chemicals for the five hepatic receptor pathways, and a subset of eight of the ToxCast chemicals (indoxacarb, pyrithiobac-sodium, norflurazon, cyhalofop-butyl, methomyl, thiram, acetochlor, and propiconazole). These replicate data, coupled with internal replicates designed within the blinded ToxCast chemical library, provided additional data to evaluate interindividual differences between hepatocyte preparations and their potential impact on chemical profiles.Cell morphology and integrity were evaluated using phase-contrast microscopy as an indicator of hepatocyte cell health (Tyson & Green, 1987). Cultures for each treatment group (i.e., media, vehicle [0.2% DMSO], positive control inducers [multiple concentrations], and the ToxCast chemicals [multiple concentrations]) were observed and cell morphology was assessed relative to vehicle control cultures at each harvest time point (0, 6, 24, or 48 h). […] Images were evaluated at the conclusion of the study to assess changes in cell integrity and account for the effects of chemical exposure on uncharacteristic changes in concentration-dependent gene expression profiles. The results from these determinations of apparent cytotoxicity were annotated (yes/no) alongside the corresponding qNPA data for reference.At the conclusion of each treatment period, hepatocyte cultures (96-well) were washed with 1 volume of HBSS, lysed by addition of 25 ul ArrayPlate lysis buffer (HTG, Tucson, AZ), and 70 ul/well of Denaturation Oil, denatured by incubation at 95C for 10 min, and frozen at approximately -70C until analysis by nuclease protection assay (qNPA) (Roberts et al., 2007). For qNPA analysis, cell lysates were thawed at 50C for approximately 30 min, qNPA probes were added, and samples were incubated at 95C for 10 min to begin the detection process by denaturing the target RNA, dissociating the duplexes and secondary structure hybridization. At the conclusion of the hybridization period, S1 nuclease reagent was added to each sample to digest all nonprotected nucleotides at 50C for 60-90 min. […]
On to `COc1cc(OC)nc(NC(=O)NS(=O)(=O)c2cc(NC=O)ccc2C(=O)N(C)C)n1`, for which the result was inactive.
`CCc1ccc(C(=O)NN(C(=O)c2cc(C)cc(C)c2)C(C)(C)C)cc1`: the outcome was inactive.
Consider `Oc1cc(Cl)ccc1Oc1ccc(Cl)cc1Cl`, for which the result was inactive.
Regarding `CC1(c2ccc(Oc3ccccc3)cc2)OC(=O)N(Nc2ccccc2)C1=O` (centres undefined), the call was inactive.
Turning to `C[C@H]1[C@H](c2ccc(Cl)cc2)SC(=O)N1C(=O)NC1CCCCC1`, the molecule was called inactive.
`O=C(O)COc1ccc(Cl)cc1Cl`: the result was inactive.
As to `Cc1[nH]c(=O)n(C(C)(C)C)c(=O)c1Cl`, the outcome was inactive.
For `CNC(=O)Oc1ccccc1OC(C)C`, the molecule was classed as inactive.
For `Cc1cc(C)nc(NC(=O)NS(=O)(=O)c2ccccc2C(=O)OC2COC2)n1`, the outcome was inactive.
As to `O=C(NC(=O)c1c(F)cccc1F)Nc1ccc(OC(F)(F)C(F)OC(F)(F)F)c(Cl)c1` (centres undefined), the call was inactive.
Consider `OCCOc1ccccc1`, for which the molecule was classed as inactive.
Take `COC(=O)c1ccccc1S(=O)(=O)NC(=O)N(C)c1nc(C)nc(OC)n1`: the molecule was called inactive.
As to `CCCN(CCOc1c(Cl)cc(Cl)cc1Cl)C(=O)n1ccnc1`, the molecule was classed as inactive.
For `COC(=O)c1ccccc1CS(=O)(=O)NC(=O)Nc1nc(OC)cc(OC)n1`, the result was inactive.
In the case of `[2H]C1([2H])[n+]2ccccc2-c2cccc[n+]2C1([2H])[2H]`, the outcome was inactive.
As to `CNC(=O)CSP(=S)(OC)OC`, the outcome was inactive.
Turning to `O=C(O)CCCOc1ccc(Cl)cc1Cl`, the outcome was inactive.
The result for `CCC(C)(NC(=O)c1cc(Cl)c(C)c(Cl)c1)C(=O)CCl` (centres undefined) reads “inactive”.
Turning to `O=[N+]([O-])/N=C1\NCCN1Cc1ccc(Cl)nc1`, the molecule was called inactive.
